Hits are enriched below; roughly 3.5% of the tested compounds scored in any of these assays.
Mtb FBA inh: Mtb FBA enzyme inhibitors, primary screen, biochemical, fluorescence, strain H37Rv; Fructose-bisphosphate aldolase (Mycobacterium tuberculosis (strain ATCC 25618 / H37Rv)), …; purified M. tuberculosis FBA, fluorescence read-out; inhibition, % at 1 µM; 2.3% of 360,000 active; AID 588726, 2011; in the data active = inhibition above about 27%;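 note: 0% = vehicle and 100% = reference inhibitor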
Target sequence (P9WQA3 whole entry, looked up): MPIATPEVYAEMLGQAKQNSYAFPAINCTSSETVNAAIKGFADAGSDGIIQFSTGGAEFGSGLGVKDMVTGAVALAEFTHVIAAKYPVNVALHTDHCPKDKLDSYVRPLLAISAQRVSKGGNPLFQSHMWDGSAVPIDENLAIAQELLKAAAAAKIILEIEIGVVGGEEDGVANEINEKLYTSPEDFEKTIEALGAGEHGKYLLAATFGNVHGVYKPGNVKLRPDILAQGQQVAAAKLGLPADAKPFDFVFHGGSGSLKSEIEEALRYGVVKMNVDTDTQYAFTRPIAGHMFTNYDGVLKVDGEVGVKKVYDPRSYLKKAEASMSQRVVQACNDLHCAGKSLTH
Mtb bLac sens: beta-lactam sensitization of Mtb H37Rv, H37Rv. M. tuberculosis H37Rv growth with meropenem, percent inhibition. inhibition, % at 25 µM. 0.27% of 330,000 active. AID 434955, 2010; call rule not given here;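 note: growth measured after seven days incubation then overnight dye step; 0% = bacteria only wells and 100% = bacteria with antibiotic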
GDH-TPI counter: GDH-TPI coupling enzyme inhibitors, primary screen, artefact control for M. tuberculosis FBA inhibitor project, biochemical, absorbance, full deck; GDH-TPI coupled enzyme counterscreen, NADH absorbance; inhibition, % at 4.8 µM; 1.2% of 360,000 active; AID 588335, 2011; in the data active = inhibition above about 30%;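 note: 0% = DMSO wells and 100% = wells lacking the enzyme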
Mtb UGM inh: M. tuberculosis UGM enzyme inhibitors, primary screen, biochemical, fluorescence polarization, single point | purified UGM, fluorescence polarization probe displacement | 0.06% of 320,000 active | UDP-galactopyranose mutase (Mycobacterium tuberculosis (strain ATCC 25618 / H37Rv)), … | inhibition, % at 10 µM | AID 504406, 2011; in the data active = inhibition above about 10%, passing the limit was not always enough
Rv3671c protease: Rv3671c serine protease inhibitors, primary screen, biochemical, fluorescence polarization, M. tuberculosis H37Rv | AID 2606, 2010 | 0.048% of 320,000 active | inhibition, % at 5.96 µM | P9WHR9; in the data active = inhibition above about 38%;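 note: extracellular domain of Rv3671c used as enzyme; 0% = enzyme with DMSO and 100% = no enzyme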
* marks the source's active call; other numbers are inactive results; u = inconclusive; x = not tested or not shown; + = active, no number.

SMILES	Mtb FBA inh	Mtb bLac sens	GDH-TPI counter	Mtb UGM inh	Rv3671c protease
CC[C@@]1(C(=O)OC)N[C@H](CN(C)S(=O)(=O)c2ccc(F)cc2)[C@@H]2C(=O)N(C)C(=O)[C@@H]21	1	3	4	x	-6
CCCNC(=O)C1(C)CCCN(Cc2cccc3ccccc23)C1 (stereo not drawn)	0	x	2	x	x
Oc1[nH]c2ccccc2c1C=NCC1CCCO1 (stereo not drawn)	-2	17	35*	-4	4
Oc1ccc(/C=N/NC(=S)NC2CC3CCC2C3)cc1 (stereo not drawn)	-1	84	61*	1	-3
O=C(O)c1ccccc1C(=O)NCc1ccc(F)cc1	1	-9	4	2	-8
CCc1ccc(C2NC(=O)c3ccccc3O2)cc1 (stereo not drawn)	4	8	4	2	-6
O=C(O)C1CCN(C(=O)COc2ccc3c(c2)oc(=O)c2ccccc23)CC1	138*	-9	11	-2	0
COc1ccc2c(c1)c1ncn(Cc3ccco3)c(=O)c1n2C	129*	15	2	2	-13
Nc1ccc(-c2nc3ncccc3o2)c(O)c1	+	63	59*	0	-1
COc1cc(C(=O)NC(=S)N2CCN(C)CC2)cc(OC)c1OC	-3	2	-3	1	-1
CC(C)Oc1ccc(CNC(=O)c2ccc3c(c2)N(C)CCS3)cc1	140*	3	4	-1	5
CCN(CC)c1ccc(/C=N/NC(=O)c2cc3ccccc3[nH]2)cc1	10	5	32*	-1	8
Cc1nn(Cc2ccccc2Cl)c(C)c1NC(=O)c1nc2ncccn2n1	0	4	37*	2	-1
C=CCNc1nc(N)c([N+](=O)[O-])c(Nc2ccccc2OC)n1	3	2	20	0	-15
Cn1c(N)c(N=O)c(=O)n(C)c1=S	-2	x	43*	x	x
CCOC(=O)c1sc(NC(C)=O)cc1C	5	1	18	-1	1
N#Cc1ccc(-c2cn3c(n2)SCC3)cc1	+	8	4	2	x
O=S(=O)(Cc1ncc(C(F)(F)F)cc1Cl)c1ccccc1	-2	-7	3	6	4
N#Cc1c(NC2CCCCC2)nc(-c2ccco2)c2c1CCCC2	25	12	0	-1	1
O=C(c1cnccn1)N(c1ccccc1)C1(C(=O)NC2CCCC2)CCCCC1	-17	-5	-13	0	3
Cc1cc(=O)oc2cc(OCC(O)CN3CCc4ccccc4C3)ccc12 (stereo not drawn)	50*	-5	14	1	5
Cn1c(=O)c2cc(NC(=O)CCc3ccccc3)ccc2n1Cc1cccc(C(F)(F)F)c1	127*	x	15	x	x
CCOc1ccc(C(=O)Nc2cccc3ncccc23)cc1Br	1	1	-10	-2	3
O=C1CCCC/C1=C/Nc1ccc2c(c1)OCO2	-4	34	15	-1	3
CCN(CC)CCCNc1oc(/C=C/c2ccccc2)nc1C#N	+	1	28	1	3
SMILES	Mtb FBA inh	Mtb bLac sens	GDH-TPI counter	Mtb UGM inh	Rv3671c protease
COC(=O)c1sccc1-c1ccc(C(N)=O)o1	x	-2	x	1	1
Nc1ccc(C(=O)N/N=C2\CCCc3c2[nH]c2ccccc32)cc1	12	-3	62*	3	-1
N#Cc1ccccc1OCCCN1CCC(Cc2ccccc2)CC1	2	0	7	-7	3
Cc1ccc2nsnc2c1S(=O)(=O)Nc1ccccc1C(=O)O	0	3	3	-1	2
COc1ccc(/C=C(/NC(=O)c2ccccc2)c2nc3ccc(Cl)cc3[nH]2)cc1OC	3	6	36*	7	-22
O=C(COc1ccc([N+](=O)[O-])cc1)Nc1cccc2nsnc12	-1	12	8	0	3
C=CCN1C(=O)C(CC(=O)O)S/C1=N/N=C/c1ccc(N(CC)CC)cc1 (stereo not drawn)	23	6	35*	-1	-5
CN1CCN(c2ccc(-c3cccc4nccn34)cn2)CC1	+	x	30	x	x
COc1ccc(CCNC(=O)c2ccc3nc4cc(Cl)ccc4c(=O)n3c2)cc1OC	11	2	5	-2	2
COc1ccccc1/C=C/C=N/NC(=O)Cc1cccs1	-2	-1	32*	2	-1
COc1ccc(C2=NN(c3ccc(C(=O)O)cc3)C(c3ccc(OC)c(OC)c3)C2)cc1 (stereo not drawn)	+	2	35*	0	17
c1cc(-c2ccoc2)n2ccnc2c1	22	x	1	x	x
CNc1cncc(-c2cccc(C(=O)NC3CC3)c2)n1	+	x	23	x	x
CN(C)CCCNc1nc(N)c([N+](=O)[O-])c(NCCO)n1	-3	-3	38*	-1	4
CC(C)c1nc(NCCO)c(C#N)c2c1CCCC2	16	5	39*	2	1
O=C(N/N=C/c1c(F)cccc1Cl)c1cc(C2CC2)[nH]n1	-3	3	2	-4	-5
CC(C)CC(=O)O/N=C1\C(=O)N(Cc2ccc(Cl)cc2)c2ccc([N+](=O)[O-])cc21	x	-1	x	0	77*
CC(=O)c1ccc(N2CCN(C(=O)CCCn3c(=O)[nH]c4ccsc4c3=O)CC2)cc1	1	-4	30	-4	8
CC1C2(C)OC(=N)C(C#N)(C(C)O2)C1(C#N)C#N (stereo not drawn)	128*	-6	13	3	2
COc1ccccc1N1CCN(C2CCCN(S(=O)(=O)c3ccccc3)C2)CC1 (stereo not drawn)	163*	u	10	1	-1
O=C1C(=O)N(c2ccc(O)cc2)C(c2ccccc2[N+](=O)[O-])/C1=C(\O)c1ccccc1 (stereo not drawn)	-5	0	36*	1	-11
CN(C)CCCNc1c2ccccc2nc2ccccc12	177*	6	7	4	-15
O=C(c1cccn2c(=O)c3ccccc3nc12)N1CCN(Cc2ccc3c(c2)OCO3)CC1	23	1	20	x	6
COc1ccccc1-c1c(C)oc2c(CN3CCCC(C)C3)c(O)ccc2c1=O (stereo not drawn)	+	x	21	x	x
CCc1nnc(NS(=O)(=O)c2ccc(N/C=C\C(=O)c3cccc(OC)c3)cc2)s1	2	85	17	1	-5
Cc1cc(C)c(C)c(S(=O)(=O)Nc2ccccc2C(=O)NCCCN2CCOCC2)c1C	10	-2	6	-1	-3
O=c1oc2cc(O[C@@H]3OC[C@@H](O)[C@H](O)[C@H]3O)ccc2c2ccccc12	71*	1	15	2	3
COc1ccccc1-c1cccc2nccn12	128*	x	6	x	x
O=C(N/N=C/c1cccs1)c1ccccn1	-1	88	23	1	2
COC(=O)c1ccc(NC(=O)Nc2ccc([N+](=O)[O-])cc2)cc1	-1	44	24	0	-41

Compound activity as filed in PubChem.
